Vaccinia Venus = vaccinia inhibition (Venus reporter). Vaccinia virus Venus reporter expression, fluorescence. Potency, µM (top dose mostly 36.5 µM), without a hit: at the top dose activity change, negative = inhibition, usual class: inhibitors. 0.46% of 330,000 active. AID 720580; calls by dose curve; tested in A549 cells; further: potency means the concentration at half of the fitted maximal effect; nearly all actives have a fitted effect of over 30% in size
HCV inh = HCV inhibition | Potency, µM (highest dose often 41.8 µM), for the others: at the top dose activity change, negative = inhibition, hits mostly inhibitors | 3.4% of 340,000 active | Huh7.5.1 HCVcc-Cre infection, luciferase reporter, 44 h; active means well fitted inhibition curve with a large enough effect; inconclusive means small, poorly fitted or top-dose-only effect, or another doubt; inactive means no such curve, though single readings can be large or run the other way; further: potency means the concentration at half of the fitted maximal effect
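Luciferase read-out (15 sec integration) after a 15 min room-temperature substrate step quantifies HCVcc-Cre infection. Cells, 1,000 per well, had compound added 4 h post-plating, then virus at ~0.5 moi, and were cultured 44 h.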
HCMV inh = blocks human cytomegalovirus replication. HFF cells, HCMV-luciferase reporter, 72 h; hits give low values. activity change, negative = inhibition, % at 57.5 µM. 4.5% of 410,000 active. AID 1259415; in the data active means activity change below about -60%; inconclusive means no clear call, values can overlap the other calls; inactive means above about -39%
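Luciferase read-out from HCMV-luciferase-infected HFFs (MOI 1 PFU/cell) 72 h post infection at 37C; compounds added after 16 h cell attachment; activity normalized between buffer-only basal and Salinomycin (10uM) inhibitor controls.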
Lassa entry inh = Lassa virus entry inhibition; 1.2% of 300,000 active; AID 540256; Potency, µM (series often up to 37.9 µM), inactives show at the highest dose activity change, negative = inhibition, most hits filed as inhibitors; Lassa virus pseudotype entry inhibition, cell reporter; calls by dose curve; tested in HEK293 cells; further: potency means the concentration at half of the fitted maximal effect; nearly all actives have a fitted effect of over 50% in size
VACV mCherry inh = vaccinia inhibition (mCherry reporter). AID 720579. 0.63% of 310,000 active. Potency, µM (series often up to 36.5 µM), for inactives: at the top dose activity change, negative = inhibition, most hits filed as inhibitors. Vaccinia virus mCherry reporter infection, fluorescence; calls by dose curve; tested in A549 cells; further: potency means the concentration at half of the fitted maximal effect; nearly all actives have a fitted effect of over 35% in size
Marburg entry inh = inhibitors of Marburg virus binding or cell entry; 1.8% of 300,000 active; AID 540276; Potency, µM (highest dose often 37.8 µM), without a hit: top-dose activity change, negative = inhibition, usual class: inhibitors; Marburg virus pseudotyped entry inhibition, cell reporter; calls by dose curve; tested in HEK293 cells; further: potency means the concentration at half of the fitted maximal effect
An asterisk follows results filed as active; [ ] = another dose, or the depositor's remark. An excerpt weighted towards active compounds, which were near 7.8% of everything screened. On the % scale 0 is the no-effect control and ±100 the full control effect.

`COc1ccc(-c2cc(-c3c(O)c(OC)c4occc4c3OC)[nH]n2)cc1` gave HCV inh 32µM*, HCMV inh 113, Lassa entry inh -8% and Marburg entry inh inconclusive.
CC[C@@H](C)[C@H](CNC)NC[C@@H](Cc1cccc2ccccc12)NCCc1cccc(C(F)(F)F)c1 was read as Vaccinia Venus inconclusive, HCV inh 1%, HCMV inh -99* and VACV mCherry inh inconclusive.
Screening CC(=O)c1cccc(NC(=O)C(C)n2c(=O)cc(-c3ccccc3)c3c(C)nn(C)c32)c1 (stereo not drawn) returned Vaccinia Venus -10%, HCMV inh 2, Lassa entry inh -24%[46.1 µM] and VACV mCherry inh -6%.
For CCOC(=O)Cc1nnc2c(Nc3ccc(Cl)cc3)nc3nonc3n12 the results were Vaccinia Venus inconclusive, HCV inh inconclusive, HCMV inh -74*, Lassa entry inh inconclusive, VACV mCherry inh inconclusive and Marburg entry inh inconclusive.
COc1cccc(OCc2cc(C(=O)N3CCC(c4ccncc4)CC3)no2)c1 was read as Vaccinia Venus -12%, HCV inh 10µM*, HCMV inh -89*, Lassa entry inh inconclusive, VACV mCherry inh -25% and Marburg entry inh inconclusive.
For Cc1cccc(C)c1NC(=O)CNC(=O)C12CC3CC(CC(O)(C3)C1)C2 the results were Vaccinia Venus -8%, HCV inh 30%, HCMV inh -73*, Lassa entry inh 0%, VACV mCherry inh -21% and Marburg entry inh inconclusive.
`CCc1nnc(NC(=O)Nc2ccc(Cl)cc2)s1` gave Vaccinia Venus -7%, HCV inh -15%, HCMV inh -40 and VACV mCherry inh -4%.
Screening COc1cccc(N(C(=O)c2snc(C(N)=O)c2N)C(C(=O)NCc2ccccc2)c2ccc(O)cc2)c1 (stereo not drawn) returned Vaccinia Venus 1%, HCV inh inconclusive, HCMV inh -33, Lassa entry inh inconclusive, VACV mCherry inh -10% and Marburg entry inh -10%[46.1 µM].
`CCOc1cc(CNCc2ccncc2)cc(Br)c1OCc1ccccc1F` gave Vaccinia Venus inconclusive, HCV inh 7.9µM*, HCMV inh -70*, Lassa entry inh inconclusive, VACV mCherry inh -1%[1.46 µM] and Marburg entry inh inconclusive.
For Nc1nc(-c2ccc([N+](=O)[O-])cc2)cs1 the results were Vaccinia Venus -11%, HCV inh -2%, HCMV inh -79*, Lassa entry inh 7%, VACV mCherry inh -13% and Marburg entry inh inconclusive.
For COc1ccc(/C(C)=N/NC2=NCCN2)cc1Cl the results were Vaccinia Venus -23%, HCV inh -20%, HCMV inh 59, Lassa entry inh -12%[46.1 µM], VACV mCherry inh -22% and Marburg entry inh inconclusive.
`Cc1nnc(SCC(=O)NCc2ccc(N(C)C)cc2)c2nn(-c3ccccc3)c(C)c12` gave Vaccinia Venus -4%, HCMV inh -27, Lassa entry inh -7%[46.1 µM] and VACV mCherry inh 0%.
For CCOCC(=O)Nc1nnc(COC)s1 the results were HCV inh 24%, HCMV inh 37, Lassa entry inh -6% and Marburg entry inh 12%.
For C=CCC[C@H](Cc1ccc(F)cc1)C(=O)OC[C@H](Cc1c[nH]c2ccccc12)NC(=O)[C@H](CC=C)CC(=O)N(CCO)Cc1ccccc1 the results were Vaccinia Venus 22µM*, HCV inh inconclusive, HCMV inh 56 and VACV mCherry inh inconclusive.
`CCN1CCN(c2ccc(NS(=O)(=O)c3c(C)nc4sccn4c3=O)cc2Cl)CC1` gave Vaccinia Venus -11%[7.34 µM], HCMV inh -68*, Lassa entry inh -25%[46.1 µM], VACV mCherry inh -16%[7.34 µM] and Marburg entry inh inconclusive.
For COc1ccc(-c2ccc(C(=O)Nc3cccc(C(F)(F)F)c3)c3occc23)c(C)c1 the results were Vaccinia Venus -9%, HCMV inh -22 and VACV mCherry inh -7%.
Screening CN1CCc2c(sc(NC(=O)CS(=O)(=O)c3ccccc3)c2C(N)=O)C1 returned Vaccinia Venus 3%, HCV inh 10%, HCMV inh -6, Lassa entry inh 13%, VACV mCherry inh -11% and Marburg entry inh -1%[46.1 µM].
Screening Cc1cc(Sc2nc(NC(C)C)nc(NC(C)C)n2)nc(Cl)n1 returned Vaccinia Venus inconclusive, HCV inh 14%, HCMV inh -15, Lassa entry inh -3%, VACV mCherry inh 7.9µM* and Marburg entry inh 3%[46.1 µM].
`Cc1ccccc1C(=O)NC(NC(=O)c1ccccc1C)c1cccc([N+](=O)[O-])c1` gave Vaccinia Venus -7%, HCV inh 4%, HCMV inh -36, Lassa entry inh inconclusive, VACV mCherry inh inactive and Marburg entry inh inconclusive.
COc1ccc2[nH]c(-c3ccccc3)cc2c1 was read as Vaccinia Venus -10%, HCV inh -28%, HCMV inh -36, Lassa entry inh -27%, VACV mCherry inh -17% and Marburg entry inh 8.9µM*.
For O=C(Nc1ccccc1N1CCOCC1)c1ccc(N2CCOCC2)c([N+](=O)[O-])c1 the results were Vaccinia Venus -9%, HCV inh -29%, HCMV inh 0, Lassa entry inh -21%[46.1 µM], VACV mCherry inh inactive and Marburg entry inh -3%[46.1 µM].
Screening CC1=C(C(=O)Nc2ccccc2)C(c2ccc(C)cc2)N=C(Nc2nc3ccccc3o2)N1 (stereo not drawn) returned Vaccinia Venus inconclusive, HCV inh -26%, HCMV inh -67*, Lassa entry inh inconclusive, VACV mCherry inh inconclusive and Marburg entry inh inconclusive.
Cc1ccc(-n2ncc(C(=O)N3CCN(c4ccccc4F)CC3)c2C2CCN(C(=O)OC(C)(C)C)CC2)cc1C was read as Vaccinia Venus -15%, HCMV inh active, Lassa entry inh inconclusive and VACV mCherry inh -11%.
For COc1ccc(CNC(=O)CCNC(=O)c2ccc(C(C)(C)C)cc2)cc1OC the results were Vaccinia Venus -11%, HCV inh 2%, HCMV inh inconclusive, Lassa entry inh 8%, VACV mCherry inh inactive and Marburg entry inh -1%.
For O=S1(=O)CCSC[C@@H](CN2CCOCC2)N1 the results were HCMV inh -7.
Screening Cc1cc(NCCCN)nc(-c2ccccc2O)n1 returned Vaccinia Venus -19%, HCV inh 10µM*, HCMV inh 68, Lassa entry inh inconclusive and Marburg entry inh -1%.
CCC(=O)c1ccc(OCC(O)CN(CCc2ccccc2)Cc2ccccc2)cc1 (stereo not drawn) was read as Vaccinia Venus inconclusive, HCV inh inconclusive, HCMV inh -39, Lassa entry inh 16µM*, VACV mCherry inh inconclusive and Marburg entry inh inconclusive.
Screening CC(=O)Nc1ccc(C2Sc3ccccc3NC3=C2C(=O)c2ccccc23)cc1 (stereo not drawn) returned Vaccinia Venus -20%, HCMV inh -29, Lassa entry inh 8%[46.1 µM], VACV mCherry inh -20% and Marburg entry inh inconclusive.
For CCOC(=O)C1=C(CC)Nc2ccccc2N=C1NC(=O)CCNC(C)=O the results were Vaccinia Venus -10%, HCV inh 13%, HCMV inh -36, Lassa entry inh 2.8µM*, VACV mCherry inh -3% and Marburg entry inh 3%.
